This note sets out measurements from PMC7862700, “An all-to-all approach to the identification of sequence-specific readers for epigenetic DNA modifications on cytosine”.

Holding throughout (experiment): DAPPL (digital affinity profiling via proximity ligation, sequencing); 10 mM Tris-HCl pH 7.5, 50 mM NaCl, 1 mM DTT, 4% glycerol, room temperature, 30 min; GST-TFs on glutathione beads, 16-mer random dsDNA library, 0.1% formaldehyde crosslink after washing; high values mean tight binding
The target in test [1] is SPI1 (Homo sapiens, UniProt P17947 1-270). Conditions: protein: recombinant; tags: N-terminal GST; dsDNA, one strand shown. The method, boiled down:
(§1)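 Human transcription factors carrying a GST fusion were produced in yeast, bound to glutathione beads, tagged with DNA barcodes and pooled together with a tag-only sample. Each pool was held with 200 nmole of a random double-stranded 16-mer DNA library in Tris/NaCl/DTT/glycerol buffer for 30 min at room temperature, then washed, crosslinked in 0.1% formaldehyde, proximity-ligated with BsaI/T4 ligase (1 h, 37 °C), PCR-amplified and sequenced on an Illumina NextSeq500. Binding signal is the read frequency of each hexamer for a given factor divided by its frequency in the tag-only sample.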

Test [2] concerns the target HSF1 (Homo sapiens, UniProt Q00613 1-529). The conditions noted are these: protein: recombinant; tags: N-terminal GST; chain copies: 3; dsDNA, one strand shown. The method in brief: as §1
The target of test [3] is T1, ETV2 (Homo sapiens, UniProt O00321 1-342).
T1 sequence: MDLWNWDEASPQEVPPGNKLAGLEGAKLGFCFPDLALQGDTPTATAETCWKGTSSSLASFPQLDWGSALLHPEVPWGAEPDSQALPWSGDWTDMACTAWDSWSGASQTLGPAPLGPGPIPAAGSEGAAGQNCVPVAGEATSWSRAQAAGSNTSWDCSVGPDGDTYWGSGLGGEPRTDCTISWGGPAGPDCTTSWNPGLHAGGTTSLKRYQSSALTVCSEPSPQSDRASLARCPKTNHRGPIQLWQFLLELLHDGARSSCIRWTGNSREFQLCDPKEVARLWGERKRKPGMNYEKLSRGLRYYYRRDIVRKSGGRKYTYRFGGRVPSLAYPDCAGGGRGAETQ
Conditions: protein: recombinant; tags: N-terminal GST; dsDNA, one strand shown. The method in brief:
as §1

The target of test [4] is CRX (Homo sapiens, UniProt O43186 1-299). The conditions noted are these: protein: recombinant; tags: N-terminal GST; dsDNA, one strand shown. The method, boiled down: as §1
Chain of CRX (O43186 whole entry): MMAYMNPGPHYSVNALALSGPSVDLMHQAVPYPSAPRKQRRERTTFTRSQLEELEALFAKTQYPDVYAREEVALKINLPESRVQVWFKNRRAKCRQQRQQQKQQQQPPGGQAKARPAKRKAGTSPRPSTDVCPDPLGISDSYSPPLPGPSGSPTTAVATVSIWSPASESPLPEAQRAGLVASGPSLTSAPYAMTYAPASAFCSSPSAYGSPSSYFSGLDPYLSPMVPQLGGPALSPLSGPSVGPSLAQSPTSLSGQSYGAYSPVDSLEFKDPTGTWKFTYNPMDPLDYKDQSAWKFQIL
The target in test [5] is T2, ERF (Homo sapiens, UniProt P50548 1-548).
T2 sequence: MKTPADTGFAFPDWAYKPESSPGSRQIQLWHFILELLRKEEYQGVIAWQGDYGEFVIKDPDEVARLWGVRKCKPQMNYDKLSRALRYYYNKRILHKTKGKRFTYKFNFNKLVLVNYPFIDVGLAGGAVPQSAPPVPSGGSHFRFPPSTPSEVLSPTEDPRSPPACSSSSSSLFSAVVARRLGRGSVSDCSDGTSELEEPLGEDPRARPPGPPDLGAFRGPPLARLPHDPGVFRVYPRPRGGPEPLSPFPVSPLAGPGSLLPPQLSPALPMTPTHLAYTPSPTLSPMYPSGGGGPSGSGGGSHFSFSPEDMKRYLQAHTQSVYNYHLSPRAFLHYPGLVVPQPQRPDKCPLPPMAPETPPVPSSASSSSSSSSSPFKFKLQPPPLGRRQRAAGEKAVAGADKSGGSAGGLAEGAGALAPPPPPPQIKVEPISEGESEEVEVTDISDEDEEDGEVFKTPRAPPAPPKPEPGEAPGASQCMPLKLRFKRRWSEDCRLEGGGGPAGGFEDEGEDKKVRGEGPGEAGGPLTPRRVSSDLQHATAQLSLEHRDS
Conditions: protein: recombinant; tags: N-terminal GST; dsDNA, one strand shown. The method in brief:
as §1

For test [6], the target named is T3, ETV7 (Homo sapiens, UniProt Q9Y603 1-341).
T3 sequence: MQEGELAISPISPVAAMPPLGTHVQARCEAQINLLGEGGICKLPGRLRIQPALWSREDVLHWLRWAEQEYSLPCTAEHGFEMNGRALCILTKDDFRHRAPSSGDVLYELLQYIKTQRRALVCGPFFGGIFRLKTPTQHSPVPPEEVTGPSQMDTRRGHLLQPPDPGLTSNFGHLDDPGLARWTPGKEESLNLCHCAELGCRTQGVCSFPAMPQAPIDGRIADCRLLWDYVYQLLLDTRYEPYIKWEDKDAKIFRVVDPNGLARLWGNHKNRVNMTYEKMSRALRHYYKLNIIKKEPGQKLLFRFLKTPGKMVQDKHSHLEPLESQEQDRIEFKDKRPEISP
The conditions noted are these: protein: recombinant; tags: N-terminal GST; dsDNA, one strand shown. The method, boiled down:
as §1

Test [7] has as its target ETV6 (Homo sapiens, UniProt P41212 1-452). Conditions: protein: recombinant; tags: N-terminal GST; dsDNA, one strand shown. The method, boiled down: as §1
The target of test [8] is T4, ERG (Homo sapiens, UniProt P11308 1-479).
T4 sequence: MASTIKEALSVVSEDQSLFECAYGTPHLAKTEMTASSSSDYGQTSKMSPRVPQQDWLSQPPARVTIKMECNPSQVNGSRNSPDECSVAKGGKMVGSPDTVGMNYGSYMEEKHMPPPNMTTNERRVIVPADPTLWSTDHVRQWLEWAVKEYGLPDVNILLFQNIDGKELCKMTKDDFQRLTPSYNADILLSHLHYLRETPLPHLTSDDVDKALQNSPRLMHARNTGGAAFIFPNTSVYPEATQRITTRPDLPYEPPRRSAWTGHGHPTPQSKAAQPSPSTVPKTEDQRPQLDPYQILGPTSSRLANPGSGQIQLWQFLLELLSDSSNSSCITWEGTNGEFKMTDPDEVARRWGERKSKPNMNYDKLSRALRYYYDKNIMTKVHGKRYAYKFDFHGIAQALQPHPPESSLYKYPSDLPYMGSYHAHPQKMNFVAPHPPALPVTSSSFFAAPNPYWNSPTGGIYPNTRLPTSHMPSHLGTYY
Conditions: protein: recombinant; tags: N-terminal GST; dsDNA, one strand shown. The method, boiled down: as §1

For test [9], the target named is T5, SPDEF (Homo sapiens, UniProt O95238 1-335).
T5 sequence: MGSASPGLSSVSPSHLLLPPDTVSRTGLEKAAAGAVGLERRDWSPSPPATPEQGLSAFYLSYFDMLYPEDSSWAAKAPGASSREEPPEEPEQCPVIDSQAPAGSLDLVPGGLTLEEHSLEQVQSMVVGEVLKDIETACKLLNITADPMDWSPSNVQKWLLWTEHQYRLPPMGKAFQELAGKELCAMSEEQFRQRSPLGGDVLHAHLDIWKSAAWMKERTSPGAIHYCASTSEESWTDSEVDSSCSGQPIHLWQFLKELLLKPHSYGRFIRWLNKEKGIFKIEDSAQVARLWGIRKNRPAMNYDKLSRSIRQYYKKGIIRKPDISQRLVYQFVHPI
Conditions: protein: recombinant; tags: N-terminal GST; dsDNA, one strand shown. The method in brief: as §1

In test [10] the target is T6, ELF3 (Homo sapiens, UniProt P78545 1-371).
T6 sequence: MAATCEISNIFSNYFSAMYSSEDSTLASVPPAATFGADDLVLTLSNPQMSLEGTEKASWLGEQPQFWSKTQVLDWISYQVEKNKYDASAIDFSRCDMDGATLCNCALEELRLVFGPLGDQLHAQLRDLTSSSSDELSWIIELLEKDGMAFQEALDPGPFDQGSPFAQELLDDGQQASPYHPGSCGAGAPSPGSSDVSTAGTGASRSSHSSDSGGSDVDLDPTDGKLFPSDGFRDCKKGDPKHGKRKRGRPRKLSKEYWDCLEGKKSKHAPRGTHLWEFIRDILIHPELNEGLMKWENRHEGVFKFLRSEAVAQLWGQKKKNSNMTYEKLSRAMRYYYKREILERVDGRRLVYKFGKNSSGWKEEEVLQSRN
The conditions noted are these: protein: recombinant; tags: N-terminal GST; dsDNA, one strand shown. The method in brief:
as §1

Chain of HSF1 (Q00613 whole entry): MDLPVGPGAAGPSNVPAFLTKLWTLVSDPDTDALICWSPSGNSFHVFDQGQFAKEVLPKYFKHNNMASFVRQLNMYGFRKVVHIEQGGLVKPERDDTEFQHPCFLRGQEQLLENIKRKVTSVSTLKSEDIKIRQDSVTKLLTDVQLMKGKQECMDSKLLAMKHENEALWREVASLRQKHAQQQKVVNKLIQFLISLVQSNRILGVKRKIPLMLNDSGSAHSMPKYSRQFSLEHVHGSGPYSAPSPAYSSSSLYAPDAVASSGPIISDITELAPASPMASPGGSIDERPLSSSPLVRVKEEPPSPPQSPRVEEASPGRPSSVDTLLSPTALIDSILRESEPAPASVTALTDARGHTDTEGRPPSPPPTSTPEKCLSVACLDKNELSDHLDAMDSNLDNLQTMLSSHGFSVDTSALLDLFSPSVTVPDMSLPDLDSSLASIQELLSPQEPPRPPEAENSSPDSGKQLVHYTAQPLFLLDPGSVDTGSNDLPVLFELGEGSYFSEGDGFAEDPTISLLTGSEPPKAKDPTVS
Chain of ETV6 (P41212 whole entry): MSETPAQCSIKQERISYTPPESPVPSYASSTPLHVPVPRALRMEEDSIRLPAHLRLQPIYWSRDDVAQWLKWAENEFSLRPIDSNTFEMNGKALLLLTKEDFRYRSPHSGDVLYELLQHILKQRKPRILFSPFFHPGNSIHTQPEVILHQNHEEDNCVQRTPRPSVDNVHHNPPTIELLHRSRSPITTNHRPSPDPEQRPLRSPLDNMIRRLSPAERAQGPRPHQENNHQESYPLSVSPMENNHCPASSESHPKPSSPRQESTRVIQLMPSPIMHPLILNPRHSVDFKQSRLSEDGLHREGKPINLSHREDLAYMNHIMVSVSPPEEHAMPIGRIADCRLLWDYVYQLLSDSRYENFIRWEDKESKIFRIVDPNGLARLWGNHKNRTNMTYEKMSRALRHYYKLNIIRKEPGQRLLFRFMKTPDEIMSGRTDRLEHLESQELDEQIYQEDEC

For TTTAGA, the binding signal in test [1] is 1.05 fold enrichment (6-mer frequency, TF over GST control); in [2], 1.37 fold enrichment (6-mer frequency, TF over GST control); in test [3], 1.12 fold enrichment (6-mer frequency, TF over GST control); in test [4], 1.59 fold enrichment (6-mer frequency, TF over GST control); in [5], 1.08 fold enrichment (6-mer frequency, TF over GST control); in test [6], 1.05 fold enrichment (6-mer frequency, TF over GST control). Further, the binding signal in [7] is 1.04 fold enrichment (6-mer frequency, TF over GST control).

With TAAGAC, the binding signal in test [2] is 1.22 fold enrichment (6-mer frequency, TF over GST control); in [4], 1.72 fold enrichment (6-mer frequency, TF over GST control).

For the sequence GGGATT, the binding signal in test [2] was 1.75 fold enrichment (6-mer frequency, TF over GST control); in test [4], 2.71 fold enrichment (6-mer frequency, TF over GST control).

As for TTCAGA, the binding signal is 1.02 fold enrichment (6-mer frequency, TF over GST control) in test [8]; 1.04 fold enrichment (6-mer frequency, TF over GST control) in test [1]; 1.09 fold enrichment (6-mer frequency, TF over GST control) in [2]; 1.08 fold enrichment (6-mer frequency, TF over GST control) in test [3]; 1.03 fold enrichment (6-mer frequency, TF over GST control) in test [4]; 1.01 fold enrichment (6-mer frequency, TF over GST control) in [9].

Take CGTCGA: the binding signal in test [2] is 1.06 fold enrichment (6-mer frequency, TF over GST control); in [3], 1.01 fold enrichment (6-mer frequency, TF over GST control); in test [9], 1.02 fold enrichment (6-mer frequency, TF over GST control).

As for AGGGAT, the binding signal in [2] was 1.1 fold enrichment (6-mer frequency, TF over GST control); in test [4], 1.49 fold enrichment (6-mer frequency, TF over GST control).

For the sequence CAGATC, the binding signal in [2] was 1.09 fold enrichment (6-mer frequency, TF over GST control); in [3], 1.02 fold enrichment (6-mer frequency, TF over GST control); in test [4] it was 1.13 fold enrichment (6-mer frequency, TF over GST control); in test [9], 1.07 fold enrichment (6-mer frequency, TF over GST control).

With ACGCGA, the binding signal in [2] was 1.04 fold enrichment (6-mer frequency, TF over GST control); in test [3] it was 1.02 fold enrichment (6-mer frequency, TF over GST control).

As to GTCTGG, the binding signal in test [2] was 1.06 fold enrichment (6-mer frequency, TF over GST control); in test [3] it was 1.02 fold enrichment (6-mer frequency, TF over GST control).

For the sequence TAGAGA, the binding signal is 1.3 fold enrichment (6-mer frequency, TF over GST control) in [2] and 1.15 fold enrichment (6-mer frequency, TF over GST control) in test [4].

On to GTAGAA, for which the binding signal in test [1] was 1.01 fold enrichment (6-mer frequency, TF over GST control); in test [2] it was 1.47 fold enrichment (6-mer frequency, TF over GST control); in [10] it was 1.06 fold enrichment (6-mer frequency, TF over GST control).

With AGAAAG, the binding signal in [2] is 1.87 fold enrichment (6-mer frequency, TF over GST control); in [4] it was 1.01 fold enrichment (6-mer frequency, TF over GST control).

Take GATCTG: the binding signal in test [2] was 1.07 fold enrichment (6-mer frequency, TF over GST control); in [4] it was 1.09 fold enrichment (6-mer frequency, TF over GST control).

As to CGAGAT, the binding signal was 1.52 fold enrichment (6-mer frequency, TF over GST control) in test [2]; 1.07 fold enrichment (6-mer frequency, TF over GST control) in test [3]; 1.27 fold enrichment (6-mer frequency, TF over GST control) in [4].
